# Reference: publication PMC4336329 (PLoS ONE, 2015)
# Screen size: about 310,000 compounds; about 14,000 (4.5%) showed an effect of 50% or more. Effects have a minus sign here. Many of the other results were omitted from the sample, so strong results are more common in it than they were.
# Biological target: human ether-à-go-go-related gene (hERG) potassium channel (human, UniProt Q12809)
# Assay: primary screen, population patch clamp on CHO cells stably expressing hERG; higher = less effect of the substance
# 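Note: peak tail current of the secondary pulse compared with the same well before compound.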
# Chain of human ether-à-go-go-related gene (hERG) potassium channel (Q12809 whole entry, looked up): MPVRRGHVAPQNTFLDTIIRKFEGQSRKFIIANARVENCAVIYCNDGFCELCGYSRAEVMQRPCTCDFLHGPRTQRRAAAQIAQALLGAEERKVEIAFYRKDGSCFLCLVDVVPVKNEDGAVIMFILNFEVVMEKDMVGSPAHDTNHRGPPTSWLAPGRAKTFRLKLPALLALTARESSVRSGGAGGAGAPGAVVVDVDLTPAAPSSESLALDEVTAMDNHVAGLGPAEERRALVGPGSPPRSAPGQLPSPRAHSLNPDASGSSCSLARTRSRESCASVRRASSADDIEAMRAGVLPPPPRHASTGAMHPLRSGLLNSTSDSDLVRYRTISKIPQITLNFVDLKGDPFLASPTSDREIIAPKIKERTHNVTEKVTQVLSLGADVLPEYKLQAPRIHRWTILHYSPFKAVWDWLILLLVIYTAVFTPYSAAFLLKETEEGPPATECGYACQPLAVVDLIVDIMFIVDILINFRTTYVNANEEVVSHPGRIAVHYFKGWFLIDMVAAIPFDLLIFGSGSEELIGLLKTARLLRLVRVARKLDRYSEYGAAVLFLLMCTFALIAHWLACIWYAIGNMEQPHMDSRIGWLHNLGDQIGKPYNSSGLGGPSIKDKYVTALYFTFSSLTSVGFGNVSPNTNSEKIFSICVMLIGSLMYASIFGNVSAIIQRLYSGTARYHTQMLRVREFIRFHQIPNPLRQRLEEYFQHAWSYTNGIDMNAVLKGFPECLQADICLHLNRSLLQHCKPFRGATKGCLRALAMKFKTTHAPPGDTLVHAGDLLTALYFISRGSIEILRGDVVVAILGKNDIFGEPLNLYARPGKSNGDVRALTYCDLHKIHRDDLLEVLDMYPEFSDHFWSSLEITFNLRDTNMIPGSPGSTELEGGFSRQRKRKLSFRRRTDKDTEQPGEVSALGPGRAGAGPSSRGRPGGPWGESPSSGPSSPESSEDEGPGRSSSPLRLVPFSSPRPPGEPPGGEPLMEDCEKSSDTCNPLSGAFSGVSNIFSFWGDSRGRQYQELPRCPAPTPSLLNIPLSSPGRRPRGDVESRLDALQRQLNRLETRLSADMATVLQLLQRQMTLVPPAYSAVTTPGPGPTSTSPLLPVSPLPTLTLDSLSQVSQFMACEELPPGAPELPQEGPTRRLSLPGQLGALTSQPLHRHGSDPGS
row,SMILES,"hERG current change (%, negative = inhibition) at 10uM"
1,COc1ccccc1/C=C/CN1CCC(n2nccc2NC(=O)CCc2ccccc2)CC1,-86.1%
2,Cn1nc(C(=O)NCc2ccc(F)cc2)c2c1-c1ccccc1S(=O)(=O)C2,-44.9%
3,COc1ccc(-c2[nH]ncc2-c2nc(C)cs2)c(O)c1,13.5%
4,Br.CCc1ccc(C2=CSC3=NCCN23)cc1,-14.7%
5,O=C(CCS(=O)(=O)c1cccc2nonc12)NCCc1ccccc1Cl,-7.38%
6,CCOc1cc(CNc2ccc3c(c2)CCC3)ccc1OC,-8.96%
7,CCCN(CCC)CCCNC(=S)Nc1ccc2nc(N3CCCC3)cc(C)c2c1,-60.4%
8,CCn1c(SCC(=O)Nc2ccccc2Cl)nnc1C1CC1,6.78%
9,O=C(Nc1ccc(F)cc1F)N1CCCN(c2ccc(C(F)(F)F)cn2)CC1,-12.4%
10,Cc1ncc(CN2CCN(C3CCCC3)C(CCO)C2)s1 (stereo not shown),27.6%
11,COC(=O)c1ccc(OC)c(-c2c(OC)cc(OC)cc2OC)c1,-1.49%
12,Cc1n[nH]c(=S)n1/N=C/c1ccc(OCc2ccc(Cl)cc2Cl)cc1,11.1%
13,COc1ccccc1N(CC(=O)NCCSCc1ccc(Cl)cc1)S(C)(=O)=O,-0.283%
14,CCOC(=O)c1ccc(OCCOc2ccccc2C)cc1,24%
15,CC1(C)CC(CNCCC(c2ccc(F)cc2)c2ccco2)CCO1 (stereo not shown),-62.5%
16,COC(=O)c1sccc1-n1cccc1C(=O)C(=O)N1CCCC1,14.3%
17,COC(=O)CCC(=O)NNC(=O)c1cccc(Cl)c1,16.4%
18,O=C(NC1CCCN(c2ccc(C(F)(F)F)cn2)C1)c1ccncc1 (stereo not shown),-69.2%
19,O=S(=O)(c1ccccc1)N1CCCCC1c1cccnc1 (stereo not shown),2.3%
20,N#Cc1ccc(-c2cn(-c3ccccc3)c3[n+]2CCCS3)cc1.[Br-],16.3%
21,O=C(c1cccc(F)c1)N1CCN(c2cc(N3CCCCC3)c(F)cc2[N+](=O)[O-])CC1,0.466%
22,Cc1cc(=O)[nH]c(SCc2nc3ncccn3c2Br)n1,14.6%
23,c1ccc2c(c1)[nH]c1c(N3CCSCC3)ncnc12,-4.82%
24,Cc1nc(N2CCN(C)CC2)c2c3c(sc2n1)CCCC3,-11.4%
25,Cn1c(=O)c(=O)n(C)c2cc(N3CCOCC3)c(NS(=O)(=O)c3ccc([N+](=O)[O-])cc3)cc21,2.58%
26,CCn1c(O)c(C=Nc2ccccc2)sc1=O,13.9%
27,Cc1cc(C)cc(NC(=S)NC2CC3CCCC(C2)N3C2CC2)c1 (stereo not shown),-67.3%
28,CN(C)CC#CCC(O)(c1ccccc1)c1ccccc1,-2.15%

row,SMILES,"hERG current change (%, negative = inhibition) at 10uM"
1,CN(C)S(=O)(=O)c1ccc(S(=O)(=O)N2CCN(CCC#N)CC2)cc1,-1.43%
2,COc1ccc(OCC(O)CNC2CCCC2)cc1.Cl (stereo not shown),12.8%
3,O=C(C1=C[C@@H](c2ccc(C(F)(F)F)cc2)C[C@@H](OCCCCO)O1)N1CCN(Cc2ccccc2)CC1,-60.6%
4,Cn1c(SCC(=O)N2CCN(c3cccc(Cl)c3)CC2)nnc1-c1ccncc1,-55.9%
5,N#CCCN(Cc1cccnc1)C(=O)Nc1ccccc1,-3.06%
6,Cc1cc(Br)c(S(=O)(=O)NCc2ccncc2)cc1C,7.87%
7,Cc1cc(C)nc(SC2CCCCC2NS(=O)(=O)c2ccc(Cl)cc2)n1 (stereo not shown),-14.7%
8,O=C(N/C(=C/c1ccccc1)C(=O)N1CCCCC1)c1ccc(Br)o1,-7.64%
9,CCCCCCCNC(=O)C1(CC2CC(c3cccc(Br)c3)=NO2)CCN(C(=O)c2ccccc2)CC1 (stereo not shown),-71%
10,Cc1cc(=O)[nH]c(SCc2cccc3cccnc23)n1,13.3%
11,COc1ccccc1CNC(=O)CCc1cn(C)c2ccccc12,-2.68%
12,CCO[C@@H]1OC(C(=O)O)=C[C@H](C)[C@H]1CCCO,20.7%
13,Cc1ccc(OCC(=O)NNC(=O)c2cc(C)[nH]n2)cc1,24.6%
14,Fc1ccccc1-c1nc(N2CCCCC2)c2ccccc2n1,-1.61%
15,COc1ccc(-c2c(-c3ccc(OCC(=O)NN)cc3O)n[nH]c2C(F)(F)F)cc1,-5.25%
16,CCOC(=O)C1=C(C)NC(SC)=C(C#N)C1CC(C)C (stereo not shown),-12.3%
17,COc1ccccc1NS(=O)(=O)c1ccc(C)c(NC(=O)C2CCCO2)c1 (stereo not shown),4.4%
18,COc1cc(N(C)C)c([N+](=O)[O-])cc1C(=O)NC(C)CNc1ccc([N+](=O)[O-])cc1Cl (stereo not shown),-2.36%
19,CCCCCSc1cc(OC)c(CCN(C)C)cc1OC.O=C(O)/C=C\C(=O)O,-57.9%
20,O=C(CNC(=O)c1ccco1)NCC(=O)OCc1cccc(C(=O)Oc2ccccc2)c1,-3.88%
21,Cc1ccc(NC(=O)CCc2nnc(SCC(=O)Nc3ccccc3C)n2C)cc1Cl,14.5%
22,S=c1[nH]nc(-c2ccc(Cl)cc2)n1/N=C/c1ccco1,14.3%
23,[S-]C(=Nc1ccc(Cl)cc1)N[n+]1ccccc1,1.12%
24,COc1ccccc1CNCC(=O)Nc1ccc(N2CCOCC2)cc1.O=C(O)C(=O)O,1.57%
25,COc1cccc(C(=O)N2CCN(Cc3ccccc3[N+](=O)[O-])CC2)c1,-14.5%
26,CCOC(=O)c1sc(N(Cc2ccccc2)C(=O)CCl)nc1C,-6.21%
27,OC(CNCCNc1ncccc1C(F)(F)F)Cn1ccc2ccccc21 (stereo not shown),-45.3%
